# Assay results taken from the supplement of paper PMC12350171.
# Where a name gives a salt, the structure may show the parent alone. A number with no mark means an inactive call.
# Columns and labels:
# Conditions in all cases: 20 µM
# [1] = test system: Salmonella enterica typhimurium; assay: growth AUC normalised to DMSO control (fraction of control); higher = less growth inhibition, active = hit call of the paper
# In short: (§1)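 Pathogens were passaged twice under anaerobic conditions, then inoculated into pre-reduced mGAM plates at a starting OD578 of 0.01, with compound at 20 μM and 1% DMSO, and sealed with breathable membranes. For Haemophilus parainfluenzae, the medium was supplemented with hemin and NAD. OD578 was read every hour for 24 h in three biological replicates. Growth-curve AUC was calculated by the trapezoidal rule up to the exponential-to-stationary transition and normalised to DMSO controls on the same plate.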
# Shigella flexneri = assay: as above
# In short: as §1
# Vibrio cholerae = assay: as above
# In short: as §1
# [2] = test system: Yersinia pseudotuberculosis; assay: as above
# In short: as §1
# P. vulgatus RND KO = assay: growth AUC normalised to DMSO control (median) (fraction of control); higher = less growth inhibition, active = hit call of the paper
# In short: (§2)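 Anaerobic growth was tracked hourly at OD578 for 24 h in 96-well plates of mGAM seeded at OD578 0.01 with each approved-drug library compound at 20 μM and 1% DMSO. Strains had first been passaged twice overnight without oxygen. Three biological replicates were run. The reported median is the area under the curve, calculated by the trapezoidal rule on curves truncated at entry into stationary phase and normalised to vehicle wells on the same plate.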
# P. vulgatus WT = assay: as above
# In short: as §2
# [3] = test system: S. enterica typhimurium WT; assay: as above
# In short: as §2
# [4] = test system: S. enterica typhimurium tolC KO; assay: as above
# In short: as §2
# 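Wherever growth AUC normalised to DMSO control (median) is given: active when median AUC fell below 0.1.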
Structure (SMILES),growth AUC normalised to DMSO control [1],growth AUC normalised to DMSO control (Shigella flexneri),growth AUC normalised to DMSO control (Vibrio cholerae),growth AUC normalised to DMSO control [2],growth AUC normalised to DMSO control (P. vulgatus RND KO),growth AUC normalised to DMSO control (P. vulgatus WT),growth AUC normalised to DMSO control [3],growth AUC normalised to DMSO control [4]
"CN1CCc2c(c3ccccc3n2Cc2ccccc2)C1 [Mebhydroline 1,5-naphtalenedisulfonate]",0.985,0.96,0.922,0.702,0.948,0.971,0.979,0.977
Nc1nc(Cl)nc2c1ncn2[C@H]1C[C@H](O)[C@@H](CO)O1 [Cladribine],0.985,0.949,0.982,1,1.01,1.02,0.915,0.911
CCOC(=O)n1ccn(C)c1=S [Carbimazole],0.98,1,0.981,0.998,0.993,1.01,0.996,1.01
CCOC(=O)[N-]c1c[n+](N2CCOCC2)no1 [Molsidomine],1.02,1.02,1.03,1.01,0.999,0.991,1,1.01
COc1cc(C)nc(-n2nc(C)cc2OC)n1 [Epirizole],0.997,1,0.981,0.992,0.979,0.999,1,1.01
CCC[C@@H]1C[C@@H](C(=O)N[C@@H]([C@H]2O[C@H](SC)[C@H](O)[C@@H](O)[C@H]2O)[C@@H](C)O)N(C)C1 [Lincomycin hydrochloride],0.904 (active),0.956,0.956,0.994,0.0196 (active),0.0159 (active),0.956,0.866
CCN(CC)C(=O)N1CCN(C)CC1 [Diethylcarbamazine citrate],0.959,0.973,0.983,0.998,0.995,0.978,0.999,0.995
CNc1ncnc2c1ncn2[C@@H]1O[C@H](CO)[C@@H](O)[C@H]1O [N6-methyladenosine],0.972,1.03,1,0.97,0.998,1.02,1.02,1.01
CN1CCN(CCCN2c3ccccc3Sc3ccc(S(=O)(=O)N(C)C)cc32)CC1 [Thioproperazine dimesylate],0.999,0.986,0.968,1,1.03,1.01,0.994,0.96
Cc1ccc(-c2cc(C(F)(F)F)nn2-c2ccc(S(N)(=O)=O)cc2)cc1 [Celecoxib],1.01,1.02,0.851 (active),1.03,0.728,0.771,1.01,0.852
CC(C)CC(=O)N[C@H](C(=O)N[C@H](C(=O)N[C@@H](CC(C)C)[C@@H](O)CC(=O)N[C@@H](C)C(=O)N[C@@H](CC(C)C)[C@@H](O)CC(=O)O)C(C)C)C(C)C [Pepstatin A],1.01,1.03,1.04,1,1.02,1.05,1.01,0.988
Cn1nnc2c(C(N)=O)ncn2c1=O [Temozolomide],0.981,0.963,0.992,0.996,0.989,0.988,0.967,1.01
O=c1[nH]c(=O)n([C@H]2C[C@H](O)[C@@H](CO)O2)cc1I [Idoxuridine],0.909 (active),0.861 (active),0.992,0.984,1.01,1.05,0.936,0.933
CC(C)C(=O)Nc1ccc([N+](=O)[O-])c(C(F)(F)F)c1 [Flutamide],1.01,1.04,1.01,0.988,1,1.01,0.985,0.96
CNCCC(Oc1ccc(C(F)(F)F)cc1)c1ccccc1 (configuration not stated) [Fluoxetine hydrochloride],0.996,1,0.975,0.991,0.991,0.997,1.01,0.934
C[C@H]1O[C@@H](O[C@H]2[C@@H](O)C[C@H](O[C@H]3[C@@H](O)C[C@H](O[C@H]4CC[C@@]5(C)[C@H](CC[C@@H]6[C@@H]5C[C@@H](O)[C@]5(C)[C@@H](C7=CC(=O)OC7)CC[C@]65O)C4)O[C@@H]3C)O[C@@H]2C)C[C@H](O)[C@@H]1O [Digoxin],0.978,0.945,0.973,0.993,0.985,1.01,0.987,0.995
CN(c1nccc(=O)[nH]1)C1CCN(c2nc3ccccc3n2Cc2ccc(F)cc2)CC1 [Mizolastine],1.02,1.04,1.02,1.01,0.929,0.921,1.01,0.906
Cc1cc(C(C)(C)CC(C)(C)C)ccc1OCCOCC[N+](C)(C)Cc1ccccc1 [Methyl benzethonium chloride],1.01,0.999,0.943,1.02,0.0136 (active),0.0206 (active),1.01,0.962
CC(C)NCC(O)c1ccc(NS(C)(=O)=O)cc1 (configuration not stated) [Sotalol hydrochloride],1,1.06,1.04,1.02,1.02,1.06,1.01,0.998
CCn1cc(C(=O)O)c(=O)c2cc(F)c(N3CCN(C)CC3)cc21 [Pefloxacin],0.00601 (active),0.0383 (active),0.0435 (active),0.0255 (active),1.01,0.799,0.00724 (active),0.00757 (active)
COc1ccc2c(c1)C(=O)N(CCc1ccc(S(=O)(=O)NC(=O)NC3CCCCC3)cc1)C(=O)C2(C)C [Gliquidone],1,1.02,0.995,1,0.994,1.01,1.01,1
O=C(O)c1ccccc1C(=O)Nc1ccc(S(=O)(=O)Nc2nccs2)cc1 [Phthalylsulfathiazole],1.01,1.01,1.03,0.997,1.03,1.03,0.993,0.998
Cc1ccc(C(=O)c2ccc(CC(=O)O)n2C)cc1 [Tolmetin sodium salt dihydrate],0.984,1.04,1.05,1.01,0.983,0.985,0.999,1
CCOc1nc2cccc(C(=O)O)c2n1Cc1ccc(-c2ccccc2-c2nnn[nH]2)cc1 [Candesartan],1.01,1.02,1.04,1.01,1.01,1,1.01,0.987
O=C1OCCN1/N=C/c1ccc([N+](=O)[O-])o1 [Furazolidone],0.391 (active),0.0191 (active),0.0449 (active),0.842 (active),0.0122 (active),0.00859 (active),0.459,0.609
CCC[C@H](N[C@@H](C)C(=O)N1[C@H](C(=O)O)C[C@@H]2CCCC[C@@H]21)C(=O)OCC [Perindopril],1.02,1.02,0.963,1.04,1.03,1.04,1.01,1
CN(C)C/C=C(/c1ccc(Br)cc1)c1cccnc1 [Zimelidine dihydrochloride monohydrate],0.996,0.999,1,1.03,1.04,1.04,1.02,0.983
"CC(C)Cc1ccc([C@H](C)C(=O)O)cc1 [(S,+) Ibuprofen]",1.01,0.968,0.95,0.983,0.989,0.982,0.994,1
Nc1ccc(O)c(C(=O)O)c1 [Mesalamine],1.01,1.02,1.02,1.03,1,1.03,0.998,1.01
